Values without a mark were called inactive. The source made the active and inactive calls. Rule as the data show it, unless noted: active = inhibition above about 30%; inactive = the rest.
What was measured:
[1] = biological target: Nuclear receptor coactivator 3 (Homo sapiens) (UniProt Q9Y6Q9); assay: NCOA3 GAL4-fusion reporter inhibition – cell-based, luminescence, quadruplicate, confirmation (AID 588792;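 active = mean inhibition over 43.08%, the solvent-only control mean plus 3 SD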;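 also: 0% = DMSO treated cells and 100% = gossypol at 36 µM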); conditions: HEK293 GAL4-SRC3 luciferase reporter, at 3.6 µM, hits give high values
Chain of Nuclear receptor coactivator 3 (Homo sapiens) (Q9Y6Q9 whole entry, looked up, the tested form may be a part): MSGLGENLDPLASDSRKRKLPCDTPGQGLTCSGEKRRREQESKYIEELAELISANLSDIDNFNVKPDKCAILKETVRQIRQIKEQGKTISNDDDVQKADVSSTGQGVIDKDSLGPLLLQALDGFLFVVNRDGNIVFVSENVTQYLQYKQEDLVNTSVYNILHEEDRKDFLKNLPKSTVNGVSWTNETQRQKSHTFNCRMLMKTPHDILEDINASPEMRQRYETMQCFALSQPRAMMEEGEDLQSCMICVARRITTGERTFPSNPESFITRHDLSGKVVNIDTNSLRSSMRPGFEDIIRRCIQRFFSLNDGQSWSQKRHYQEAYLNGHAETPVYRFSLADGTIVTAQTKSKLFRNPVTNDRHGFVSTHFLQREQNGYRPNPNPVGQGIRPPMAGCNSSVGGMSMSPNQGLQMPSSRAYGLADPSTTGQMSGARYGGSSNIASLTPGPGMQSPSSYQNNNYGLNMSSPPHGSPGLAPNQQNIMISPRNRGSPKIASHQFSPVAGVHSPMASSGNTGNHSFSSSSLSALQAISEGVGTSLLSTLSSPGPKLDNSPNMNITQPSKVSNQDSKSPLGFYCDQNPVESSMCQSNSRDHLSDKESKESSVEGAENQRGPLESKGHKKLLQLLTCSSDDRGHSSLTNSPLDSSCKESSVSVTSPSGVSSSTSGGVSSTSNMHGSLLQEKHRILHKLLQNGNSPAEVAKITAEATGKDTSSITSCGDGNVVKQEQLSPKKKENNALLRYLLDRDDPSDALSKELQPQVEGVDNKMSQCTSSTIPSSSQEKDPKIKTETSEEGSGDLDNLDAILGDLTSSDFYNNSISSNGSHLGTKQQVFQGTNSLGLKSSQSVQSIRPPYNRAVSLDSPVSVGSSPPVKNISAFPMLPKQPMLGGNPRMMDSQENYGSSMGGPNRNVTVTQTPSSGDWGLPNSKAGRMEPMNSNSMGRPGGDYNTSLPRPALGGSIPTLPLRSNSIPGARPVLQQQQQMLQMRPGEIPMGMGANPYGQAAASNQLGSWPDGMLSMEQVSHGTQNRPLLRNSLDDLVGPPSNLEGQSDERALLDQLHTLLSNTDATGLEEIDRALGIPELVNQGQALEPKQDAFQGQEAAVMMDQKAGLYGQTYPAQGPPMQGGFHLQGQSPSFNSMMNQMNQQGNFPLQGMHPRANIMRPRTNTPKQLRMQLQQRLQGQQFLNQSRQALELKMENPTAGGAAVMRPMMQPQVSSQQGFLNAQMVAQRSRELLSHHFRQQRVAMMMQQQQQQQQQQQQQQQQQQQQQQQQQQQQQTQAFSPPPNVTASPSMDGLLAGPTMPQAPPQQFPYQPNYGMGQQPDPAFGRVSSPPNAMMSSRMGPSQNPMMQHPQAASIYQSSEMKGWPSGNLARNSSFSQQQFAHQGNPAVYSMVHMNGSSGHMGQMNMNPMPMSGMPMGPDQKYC

[2] = test system: transactivating tegument protein VP16 (Human herpesvirus 1), Gal4-VP16 luciferase reporter; assay: repression of VP16-driven luciferase reporter – cell-based, luminescence, high throughput, counter-screen for SRC3 inhibitor project (AID 588794); conditions: mammalian cells, at 3.6 µM, hits give high values

## CCc1nc(Nc2ccc3nccnc3c2)c2oc3ccccc3c2n1
[1]
  inhibition: 5.99%
[2]
  inhibition: 13.6%

## O=C(Nc1cccc(S(=O)(=O)N2CCCCC2)c1)c1ccc(S(=O)(=O)C(F)F)cc1
[1]
  inhibition: 3.35%
[2]
  inhibition: 14.9%

## Nc1nc2c(F)cccc2s1
[1]
  inhibition: -3.71%
[2]
  inhibition: 0.2%

## CC(=O)c1cccc(NC(=O)Nc2ccc3c(c2)N(C)C(=O)CS3)c1
[1]
  inhibition: 32.7%
[2]
  inhibition: 3.54%

## O=C1c2ccc3c4c(ccc(c24)C(=O)N1c1cccc(O)c1)C(=O)N(c1cccc(O)c1)C3=O
[1]
  inhibition: 30.3%
[2]
  inhibition: 31% (active)

## Nc1[nH]nc2nc(-c3ccccc3)[nH]c(=O)c12
[1]
  inhibition: -11.1%
[2]
  inhibition: -4.28%

## COc1ccc(NC(=O)C2CCN(S(=O)(=O)c3ccc4c(c3)CC(C)N4C(C)=O)CC2)cc1OC (stereo not given)
[1]
  inhibition: 9.24%
[2]
  inhibition: 5.82%

## O=[N+]([O-])c1ccc(N=Nc2c(Cl)cc(O)cc2Cl)cc1
[1]
  inhibition: 13.9%
[2]
  inhibition: 66% (active)

## O=S(=O)(CC(CN1CCCCC1)N1CCCCC1)c1ccc2ccccc2c1 (stereo not given)
[1]
  inhibition: 4.5%
[2]
  inhibition: 6.94%

## CCCCC(O)(CCCC)C(=O)NN(C(=O)OCC)c1ccccc1
[1]
  inhibition: 11.9%
[2]
  inhibition: 14.8%

## C=C(C(=O)c1ccccc1)C(CC(=O)c1ccccc1)c1ccccc1 (stereo not given)
[1]
  inhibition: 25.9%
[2]
  inhibition: 41.1% (active)

## CO[C@@]12[C@@H]3N[C@@H]3CN1C1=C(C(=O)C(N)=C(C)C1=O)[C@@H]2COC(N)=O
[1]
  inhibition: 35.1%
[2]
  inhibition: 22%

## CCCC(=O)NC(c1ccc(OC)cc1)c1ccc2cccnc2c1O (stereo not given)
[1]
  inhibition: 57.7% (active)
[2]
  inhibition: 63.7% (active)

## CCN(CC)CCCNc1nc2cc(OC)c(OC)cc2c2nc(-c3cccnc3)nn12
[1]
  inhibition: -30.7%
[2]
  inhibition: 39.4% (active)

## CCOC(=O)CC/C(C)=N\N=C1\SC(CC(=O)O)C(=O)N1c1ccccc1 (stereo not given)
[1]
  inhibition: 0.21%
[2]
  inhibition: -4.68%

## Cc1cc(C)n(Cc2ccc(NC(=O)c3ccc(COc4ccccc4Br)cc3)cc2)n1
[1]
  inhibition: -0.48%
[2]
  inhibition: 20.2%

## Cc1ccc(CNC(=O)CCc2ccc(S(=O)(=O)NC3CCCCC3)cc2)cc1
[1]
  inhibition: 0.11%
[2]
  inhibition: 0.04%

## CCc1ccc(N2CC(C(=O)N/N=C/c3cc([N+](=O)[O-])ccc3O)CC2=O)cc1 (stereo not given)
[1]
  inhibition: -9%
[2]
  inhibition: 9.04%

## COc1ccccc1C(CNc1ccc(S(=O)(=O)N2CCCC2)cc1[N+](=O)[O-])N(C)C (stereo not given)
[1]
  inhibition: 23.9%
[2]
  inhibition: 24.9%

## COc1ccccc1NC(=O)Nc1nnc(Cc2ccc(F)cc2)s1
[1]
  inhibition: 3.85%
[2]
  inhibition: 9.25%

## CCOCc1c(C(=O)NC2=Nc3ccccc3NC(CC)=C2C(=O)OCC)oc2ccccc12
[1]
  inhibition: 1.38%
[2]
  inhibition: -11.3%

## COc1cccc(N2CCN(CC(=O)Nc3ccccc3C(=O)NCc3ccccc3)CC2)c1
[1]
  inhibition: -32.3%
[2]
  inhibition: 7.53%

## O=C(CN1C(=O)C(=O)N(C2CCCC2)C1=O)Nc1ccccc1OC(F)F
[1]
  inhibition: 10.1%
[2]
  inhibition: -11.8%

## O=C(Nc1nc(-c2ccccn2)cs1)c1ccc(F)c(S(=O)(=O)N2CCOCC2)c1
[1]
  inhibition: 28%
[2]
  inhibition: 33.5% (active)

## CCN(CC)CCCNc1nc2ccccc2c2nc(-c3ccncc3)nn12
[1]
  inhibition: -2.05%
[2]
  inhibition: 41.3% (active)

## O=C(CCc1ccccc1)N/N=C/c1cc(Br)ccc1O
[1]
  inhibition: 24.5%
[2]
  inhibition: 17.2%

## Cc1ccc(C(=O)C[n+]2cc(-c3ccccc3)n3c2CCCCC3)cc1
[1]
  inhibition: 6.68%
[2]
  inhibition: 22.9%

## CC(C)COc1ccc(C(=O)Nc2sc3c(c2C(=O)O)CC(C)(C)OC3)cc1
[1]
  inhibition: 45.4% (active)
[2]
  inhibition: 68.5% (active)

## CS(=O)(=O)c1ccc(Sc2nc3ccccc3s2)c([N+](=O)[O-])c1
[1]
  inhibition: 45.8% (active)
[2]
  inhibition: 19.5%

## CCOC(=O)c1c(NC(=O)COc2cccc3c2CCN(C)C3=O)sc2c1CCC2
[1]
  inhibition: -1.43%
[2]
  inhibition: 10.2%

## CCC(C)(CC(=O)O)CC(=O)Nc1cc(C(F)(F)F)cc(C(F)(F)F)c1 (stereo not given)
[1]
  inhibition: 9.02%
[2]
  inhibition: -3.88%

## O=C(Cc1ccccc1)Nc1cc(Cl)ccc1Sc1ccccc1
[1]
  inhibition: 2.36%
[2]
  inhibition: 5.41%

## CCOC(=O)c1cccc(NC(=O)CSc2nc3cccnc3n2C)c1
[1]
  inhibition: 9.81%
[2]
  inhibition: 25.1%

## Cc1cc(/C=C2\SC(=S)N(C)C2=O)c(C)n1-c1cccc(O)c1
[1]
  inhibition: 51.6% (active)
[2]
  inhibition: 38% (active)

## CN1C(=O)C2(C(C#N)=C(N)N(c3cc(Cl)cc(Cl)c3)C3=C2C(=O)CCC3)c2ccccc21 (stereo not given)
[1]
  inhibition: 30.9%
[2]
  inhibition: 27.9%

## COC(=O)Cc1[nH]n(-c2nc3ccccc3s2)c(=O)c1C(C)=Nc1ccc(C)cc1
[1]
  inhibition: 90.5% (active)
[2]
  inhibition: 87.1% (active)

## C=CCSc1nc2ccccc2n1C(=O)/C=C/c1cc(OC)c(OC)c(OC)c1
[1]
  inhibition: -6.27%
[2]
  inhibition: -10.3%

## COc1ccc(CCNC(=O)C(C)n2nc(C)c3c(C)n(-c4ccc(C)cc4)nc3c2=O)c(OC)c1 (stereo not given)
[1]
  inhibition: 7.11%
[2]
  inhibition: 30.4% (active)

## C=CCOn1c(C)c(C(C)=O)c2c3nonc3ccc21
[1]
  inhibition: 42%
[2]
  inhibition: 25.4%

## O=C(O)c1ccc(Cl)c(S(=O)(=O)NCc2cccnc2)c1
[1]
  inhibition: 0.83%
[2]
  inhibition: -9.62%

## O=C(NCCc1cn2ccccc2n1)c1cc(COc2ccc3ncccc3c2)on1
[1]
  inhibition: -5.01%
[2]
  inhibition: 18.4%

## Cc1ccc(-c2cn(-c3ccc(OC(F)F)cc3)c3[n+]2CCCCC3)cc1
[1]
  inhibition: 3.74%
[2]
  inhibition: 23%

## CCc1ccc(/C=C/c2c([N+](=O)[O-])c(=O)n(C)c(=O)n2C)cc1
[1]
  inhibition: 39.7%
[2]
  inhibition: 41.3% (active)

## O=C(N/N=C\c1c(O)ccc2ccccc12)c1ccc(Cn2cccn2)o1
[1]
  inhibition: 49.1% (active)
[2]
  inhibition: 39.5% (active)

## CC(C)(Sc1cc(C(C)(C)C)c(O)c(C(C)(C)C)c1)Sc1cc(C(C)(C)C)c(O)c(C(C)(C)C)c1
[1]
  inhibition: 15.9%
[2]
  inhibition: -0.87%

## CCSc1nsc(NC(=O)Nc2cccc(F)c2)n1
[1]
  inhibition: 13.2%
[2]
  inhibition: 15.4%

## CN(Cc1cccc(F)c1)C(=O)C1CC(=O)N(Cc2ccco2)C1 (stereo not given)
[1]
  inhibition: -0.39%
[2]
  inhibition: -6.54%

## Cc1oc(S(=O)(=O)N(C)C)cc1C(=O)Nc1ccc(Cl)cc1
[1]
  inhibition: -1.4%
[2]
  inhibition: 8.66%

## C=C[C@@H]1c2c(F)cccc2N(S(=O)(=O)c2ccc(C)cc2)[C@H](c2ccc(OC(C)=O)cc2)C1(C#N)C#N
[1]
  inhibition: 10.4%
[2]
  inhibition: 3.61%

## O=C1CC(=O)OC(c2ccc([N+](=O)[O-])cc2)O1
[1]
  inhibition: 26.8%
[2]
  inhibition: 40.5% (active)

## O=C(NCc1ccccc1)c1c(Cl)nc(Cl)c(Cl)c1Cl
[1]
  inhibition: 42.1%
[2]
  inhibition: 21.9%

## CCc1cccc(CC)c1C(OC(C)=O)c1cccnc1 (stereo not given)
[1]
  inhibition: -15.7%
[2]
  inhibition: -7.1%

## Cc1ccc(-c2nc(CS(=O)CC(=O)NCCCN3CCN(Cc4ccccc4)CC3)c(C)o2)cc1 (stereo not given)
[1]
  inhibition: 20.1%
[2]
  inhibition: 8.49%

## CCC(C)c1ccc(NC(=S)N2CCN(C(=O)C3CCCO3)CC2)cc1 (stereo not given)
[1]
  inhibition: 8.54%
[2]
  inhibition: -1.88%

## COc1cccc(C(=O)CC(=O)C(=O)Nc2cccc([N+](=O)[O-])c2C)c1
[1]
  inhibition: -3.08%
[2]
  inhibition: -1.84%

## [O-]C(=C(C(=S)Nc1cccc2ccccc12)[n+]1ccccc1)c1ccc2c(c1)OCCO2
[1]
  inhibition: 3.21%
[2]
  inhibition: -0.81%

## O=c1[nH]c(=O)n([C@H]2C[C@H](O)[C@@H](CO)O2)cc1Br
[1]
  inhibition: 14.7%
[2]
  inhibition: 16.2%

## Cc1nc(SCC(=O)NNC(=O)c2ccc(F)cc2)c2ccccc2n1
[1]
  inhibition: -5.28%
[2]
  inhibition: -10.9%

## COc1ccc(NC(=O)c2ccc(-c3ccccc3)cc2)cc1S(=O)(=O)N1CCOCC1
[1]
  inhibition: 12%
[2]
  inhibition: 34.6% (active)

## CC(C)(CC(=O)O)CC(=O)Nc1cc(C(F)(F)F)cc(C(F)(F)F)c1
[1]
  inhibition: 6.02%
[2]
  inhibition: -7.34%

## CCOc1cccc(/C=N/NC(=O)c2cc(-c3cccn3C)n[nH]2)c1O
[1]
  inhibition: 26%
[2]
  inhibition: 40% (active)

## Cc1[nH]c2ccccc2c1C(=O)CN1C(=O)NC2(CC(C)CC(C)(C)C2)C1=O (stereo not given)
[1]
  inhibition: 11.9%
[2]
  inhibition: -5.15%

## NC(=O)CC(NC(=O)c1cccc(Br)c1)c1ccc(NC2CCN(Cc3ccccc3)CC2)c([N+](=O)[O-])c1 (stereo not given)
[1]
  inhibition: -3.11%
[2]
  inhibition: -4.06%

## COc1ccc(C(=O)NN(C)c2nc(C(F)(F)F)nc3ccccc23)cc1
[1]
  inhibition: 51.1% (active)
[2]
  inhibition: 35.3% (active)

## CCCn1nc(C(=O)NCC2COc3ccccc3O2)c2ccccc2c1=O (stereo not given)
[1]
  inhibition: 9.61%
[2]
  inhibition: 3.2%

## CCSc1nnc(NC(=O)C(CC)(C(F)(F)F)C(F)(F)F)s1
[1]
  inhibition: 7.54%
[2]
  inhibition: 19.6%

## CCN(C(=O)c1cnc(OC)cc1C(F)(F)F)c1ccc(Cl)cc1
[1]
  inhibition: 9.44%
[2]
  inhibition: 4.62%

## Cc1ccccc1OCCNC(=O)c1ccccc1Sc1ccccc1C#N
[1]
  inhibition: 6.19%
[2]
  inhibition: 1.44%

## O=C(N/N=C/c1cc(Br)ccc1OC(=O)c1ccc(Br)cc1)c1ccncc1
[1]
  inhibition: 20.5%
[2]
  inhibition: 28%

## COC(=O)c1ccccc1-c1ccc(C(c2c(C)[nH][nH]c2=O)c2c(C)[nH][nH]c2=O)o1
[1]
  inhibition: 22.8%
[2]
  inhibition: -7.34%
